Laboratory results: PubChem BioAssay (Tox21)
Inconclusive results are not listed. Calls of active or inactive are those of the source. Unless noted, calls follow the shape of the dose curve; as a rule, active = well fitted curve in the direction sought with a large enough effect in the repeat runs; inconclusive = weak or mixed curves; inactive = no such curve, though single readings can be large; an effect the other way counts as inactive or inconclusive.

Columns and labels:
[1] = target: Acetylcholinesterase (Homo sapiens) (UniProt P22303); test: Acetylcholinesterase (AChE) small molecule antagonists: enzyme-based qHTS assay (AID 1347397; calls by dose curve; also: nearly all actives have a fitted effect of over 55% in size); conditions: Potency: AChE enzyme activity inhibition; outcome: AChE enzyme activity inhibition
Acetylcholinesterase (Homo sapiens), sequence (P22303 whole entry, looked up): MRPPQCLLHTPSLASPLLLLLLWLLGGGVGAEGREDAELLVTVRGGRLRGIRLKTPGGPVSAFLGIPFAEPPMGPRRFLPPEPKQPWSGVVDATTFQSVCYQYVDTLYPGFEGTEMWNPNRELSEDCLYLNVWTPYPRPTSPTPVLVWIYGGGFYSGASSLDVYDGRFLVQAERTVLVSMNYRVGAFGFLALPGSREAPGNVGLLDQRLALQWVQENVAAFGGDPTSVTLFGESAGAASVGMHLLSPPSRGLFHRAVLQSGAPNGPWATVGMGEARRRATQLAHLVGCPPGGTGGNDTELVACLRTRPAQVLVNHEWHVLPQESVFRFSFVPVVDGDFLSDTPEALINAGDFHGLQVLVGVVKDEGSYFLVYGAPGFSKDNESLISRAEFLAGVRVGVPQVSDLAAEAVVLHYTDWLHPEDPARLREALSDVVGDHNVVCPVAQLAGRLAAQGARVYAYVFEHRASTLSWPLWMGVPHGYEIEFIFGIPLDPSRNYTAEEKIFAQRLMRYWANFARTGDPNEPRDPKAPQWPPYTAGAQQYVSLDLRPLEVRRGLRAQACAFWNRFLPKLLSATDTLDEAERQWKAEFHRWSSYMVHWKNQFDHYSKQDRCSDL
Procedure, shortened: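 Compound or DMSO vehicle was pin-transferred onto recombinant human AChE (50 mU/mL as dispensed) and left 30 min at room temperature. Acetylthiocholine with DTNB then started the reaction, read colorimetrically 10 min later.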

[2] = target: Acetylcholinesterase (Homo sapiens) (UniProt P22303); test: Acetylcholinesterase (AChE) small molecule antagonists: fluorescence cell-based qHTS assay (AID 1347398; calls by dose curve; also: nearly all actives have a fitted effect of over 50% in size); conditions: Potency: AChE activity; outcome: AChE activity
Procedure, shortened: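 Using neuroblastoma SH-SY5Y cells as the enzyme source, test chemicals are preincubated 30 min at 37 C; AChE-driven acetylthiocholine cleavage is then quantified by thiocholine-dependent Thiolite Green fluorescence after 40 min at room temperature.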

[3] = target: Acetylcholinesterase (Homo sapiens) (UniProt P22303); test: Acetylcholinesterase (AChE) small molecule antagonists: enzyme-based qHTS assay with human liver microsomes (AID 1347399; calls by dose curve; also: nearly all actives have a fitted effect of over 60% in size); conditions: Potency: qHTS inhibition; outcome: qHTS inhibition
Procedure, shortened: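 Recombinant human AChE (50 mU/mL in the enzyme mix) and human liver microsomes (0.25 mg/mL final) were preincubated with compound and NADPH (0.25 mg/mL final) for 30 min at 37 C. Acetylthiocholine/DTNB was then added; thiocholine was read colorimetrically after 10 min at room temperature.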

[4] = qHTS assay for small molecule agonists of the p53 signaling pathway (AID 651631; calls by dose curve; also: nearly all actives have a fitted effect of over 15% in size)
Procedure, shortened: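 p53RE-bla HCT-116 cells; compounds 16 h, 37 °C; LiveBLAzer B/G FRET substrate 2 h RT; fluorescence intensity read-out, qHTS format.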

[5] = qHTS assay for small molecules that induce genotoxicity in human embryonic kidney cells expressing luciferase-tagged ATAD5 (AID 651632); also: nearly all actives have a fitted effect of over 15% in size
Procedure, shortened: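 Test compounds were delivered by pin tool onto HEK293T reporter cells (2,000/well) expressing ATAD5 fused to luciferase. After 16 hr at 37C, 5% CO2, Amplite was added for 30 min at room temperature and luminescence was measured.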

[6] = qHTS assay for small molecule agonists of the p53 signaling pathway - cell viability (AID 651633; calls by dose curve;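 also: p53RE-bla HCT reporter cells with a stable beta-lactamase p53 reporter; series mostly up to about 83 µM; nearly all actives have a fitted effect of over 30% in size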)
Procedure, shortened: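 p53RE-bla cells, seeded at 4,000 per well and rested 5 h at 37 C/5% CO2, received compounds in DMSO for 16 h at 37 C. CellTiter-Glo was then added, and luminescence was read after 30 min at room temperature to gauge cytotoxicity.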

[7] = qHTS assay for small molecules that induce genotoxicity in human embryonic kidney cells expressing luciferase-tagged ATAD5 - cell viability (AID 651634; calls by dose curve; also: nearly all actives have a fitted effect of over 25% in size)
Procedure, shortened: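 Quantitative high-throughput format. HEK293T cells expressing ATAD5 fused to luciferase were plated at 2,000 cells/well and treated 15.5 hr with compound versus DMSO. Viability was determined by fluorescent live-cell protease substrate, 30 min at 37C.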

[8] = qHTS assay for small molecule disruptors of the mitochondrial membrane potential - cell viability (AID 720634; calls by dose curve;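 also: human HepG2 liver cancer cells; series mostly up to about 83 µM; nearly all actives have a fitted effect of over 20% in size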)
Procedure, shortened: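 Same-well counter-screen: following the MMP dye addition, CellTiter-Glo was added to 1 hr compound-treated HepG2 cells and luminescence read after 30 min at room temperature.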

[9] = qHTS assay for small molecule disruptors of the mitochondrial membrane potential (AID 720635)
Procedure, shortened: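 HepG2 cells (2,000/well) attached overnight at 37C, then took compound for 1 hr at 37C, 5% CO2. Mito-MPS dye was added for 30 min; fluorescence was read at 490/535 nm (monomers) and 540/590 nm (aggregates).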

[10] = qHTS assay to test for compound auto fluorescence at 590 nm (red) in HepG2 cells (AID 720674)
Procedure, shortened: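 Rose Bengal sodium served as the red fluorophore standard. HepG2 monolayers (overnight attachment, MEM with 10% FBS) were exposed to test compounds for 1 hr at 37 C and read at Ex 540/Em 590 nm.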

[11] = qHTS assay to test for compound auto fluorescence at 535 nm (green) in HepG2 cells (AID 720675)
[12] = qHTS assay to test for compound auto fluorescence at 590 nm (red) in HEK293 cells (AID 720679)
Procedure, shortened: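 Intensity at 540nm excitation and 590nm emission is reported as Rose Bengal sodium-equivalent autofluorescence. Measurements followed overnight exposure (37C, 5% CO2) of HEK293 cells, 2,000 per well, to 23 nL compound.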

[13] = qHTS assay to test for compound auto fluorescence at 535 nm (green) in HEK293 cells (AID 720680)
[14] = qHTS assay to test for compound auto fluorescence at 460 nm (blue) in HEK293 cell free culture (AID 720681)
Procedure, shortened: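 Test compounds were pinned into cell-free culture medium (DMEM with 10% FBS) and fluorescence was read directly at Ex/Em 405/460 nm. Signals were expressed as fluorescence equivalents of triamterene, with DMSO vehicle as control.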

[15] = qHTS assay to test for compound auto fluorescence at 535 nm (green) in HEK293 cell free culture (AID 720682)
Procedure, shortened: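 Cell-free medium (DMEM, 10% FBS) receives compound or DMSO by pintool. Plate read directly at Ex 485/Em 535 nm. Signal converted to fluorescein equivalency.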

[16] = qHTS assay to test for compound auto fluorescence at 590 nm (red) in HEK293 cell free culture (AID 720683)
Procedure, shortened: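 Tox21 10K library compounds were pinned into cell-free DMEM with 10% FBS and fluorescence was read at excitation 540 nm. Activity is expressed as Rose Bengal sodium equivalency.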

[17] = qHTS assay to test for compound auto fluorescence at 590 nm (red) in HepG2 cell free culture (AID 720684)
Procedure, shortened: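 Ex 540 / Em 590 nm read of compound in cell-free MEM (10% FBS). Rose Bengal sodium reference.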

[18] = qHTS assay to test for compound auto fluorescence at 460 nm (blue) in HepG2 cell free culture (AID 720685)
Procedure, shortened: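 Cell-free plates of MEM plus 10% FBS received 23 nL compound or DMSO vehicle; blue-channel (405/460 nm) intensity scored against triamterene as reference fluorophore.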

[19] = qHTS assay to test for compound auto fluorescence at 535 nm (green) in HepG2 cell free culture (AID 720686)
[20] = qHTS assay to test for compound auto fluorescence at 460 nm (blue) in HepG2 cells (AID 720687)
Procedure, shortened: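 Cells (2,000/well in MEM with 10% FBS) attached overnight at 37 C, then were exposed to compound or DMSO for 1 hr at 37 C, 5% CO2. Fluorescence read at Ex/Em 405/460 nm, expressed as triamterene-equivalent signal.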

[21] = target: Glucocorticoid receptor (Homo sapiens) (UniProt P04150); test: qHTS assay to identify small molecule agonists of the glucocorticoid receptor (GR) signaling pathway (AID 720691; active = well fitted activation curve with a large enough effect in the signal ratio in the repeat runs, not every such curve was filed as active; the % refers to the signal ratio)
Glucocorticoid receptor (Homo sapiens), sequence (P04150 whole entry, looked up): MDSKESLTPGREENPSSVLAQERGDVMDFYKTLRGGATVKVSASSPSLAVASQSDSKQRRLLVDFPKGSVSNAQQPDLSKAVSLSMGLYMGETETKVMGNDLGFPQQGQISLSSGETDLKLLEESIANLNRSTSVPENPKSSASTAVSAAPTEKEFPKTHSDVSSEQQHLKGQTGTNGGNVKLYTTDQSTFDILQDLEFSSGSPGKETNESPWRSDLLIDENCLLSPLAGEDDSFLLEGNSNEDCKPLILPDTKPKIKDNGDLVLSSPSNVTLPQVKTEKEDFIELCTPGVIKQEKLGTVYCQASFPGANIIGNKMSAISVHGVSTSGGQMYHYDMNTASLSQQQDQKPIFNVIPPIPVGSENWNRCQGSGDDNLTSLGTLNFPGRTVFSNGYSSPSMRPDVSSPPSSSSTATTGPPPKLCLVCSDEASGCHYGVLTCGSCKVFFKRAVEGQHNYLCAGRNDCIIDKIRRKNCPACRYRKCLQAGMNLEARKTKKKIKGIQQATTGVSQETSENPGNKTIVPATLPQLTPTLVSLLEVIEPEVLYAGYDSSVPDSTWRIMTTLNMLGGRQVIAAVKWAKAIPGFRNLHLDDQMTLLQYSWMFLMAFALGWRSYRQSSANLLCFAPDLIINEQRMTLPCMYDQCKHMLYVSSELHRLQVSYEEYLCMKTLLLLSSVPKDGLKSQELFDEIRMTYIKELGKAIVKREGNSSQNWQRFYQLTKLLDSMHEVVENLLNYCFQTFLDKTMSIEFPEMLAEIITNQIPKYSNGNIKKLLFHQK
Procedure, shortened: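 A HeLa cervical cancer line expressing GR and a glucocorticoid response element-driven beta-lactamase gene is treated with compounds for 18 h; LiveBLAzer B/G FRET substrate is then applied and fluorescence read.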

[22] = target: Glucocorticoid receptor (Homo sapiens) (UniProt P04150); test: qHTS assay to identify small molecule antagonists of the glucocorticoid receptor (GR) signaling pathway (AID 720692; active = well fitted inhibition curve with a large enough effect in the signal ratio in the repeat runs, not every such curve was filed as active; the % refers to the signal ratio)
Procedure, shortened: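 GRE-bla HeLa line, dex-stimulated (5 nM final). Compound exposure 18 h, 37 C. Beta-lactamase FRET read after 2 h RT substrate.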

[23] = qHTS assay to identify small molecule antagonists of the glucocorticoid receptor (GR) signaling pathway - cell viability counter screen (AID 720693); also: nearly all actives have a fitted effect of over 55% in size
[24] = qHTS assay for identifying genotoxic compounds that show differential cytotoxicity against isogenic chicken DT40 cell lines with known DNA damage response pathways - Rev3 mutant cell line (AID 743014); also: nearly all actives have a fitted effect of over 55% in size
[25] = qHTS assay for identifying genotoxic compounds that show differential cytotoxicity against isogenic chicken DT40 cell lines with known DNA damage response pathways - Rad54/Ku70 mutant cell line (AID 743015); also: nearly all actives have a fitted effect of over 60% in size; also: potency is read from the fitted curve at half-maximal effect
[26] = qHTS assay to identify small molecule antagonists of the androgen receptor (AR) signaling pathway - cell viability counter screen (AID 743033; also: nearly all actives have a fitted effect of over 45% in size)
[27] = qHTS assay to identify small molecule antagonists of the androgen receptor (AR) signaling pathway using the MDA cell line - cell viability counter screen (AID 743041; also: nearly all actives have a fitted effect of over 45% in size)
Procedure, shortened: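 In this qHTS counter assay, fluorescence intensity after CellTiter-Fluor addition indicated viability of MDA-kb2 AR-luc cells given compounds and R1881 for 16 h at 37C.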

[28] = qHTS assay to identify small molecule antagonists of the estrogen receptor alpha (ER-alpha) signaling pathway - cell viability counter screen (AID 743074; calls by dose curve;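 also: HEK293 cells carrying ER-alpha-UAS-bla reporter stimulated with 17beta-estradiol; nearly all actives have a fitted effect of over 45% in size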)
[29] = qHTS assay to identify small molecule antagonists of the estrogen receptor alpha (ER-alpha) signaling pathway using the BG1 cell line - cell viability counter screen (AID 743081);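 also: compound given together with 17beta-estradiol as the ER stimulus; series mostly up to about 70 µM; nearly all actives have a fitted effect of over 45% in size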
[30] = target: Aromatase (Homo sapiens) (UniProt P11511); test: qHTS assay to identify aromatase inhibitors (AID 743083); also: series mostly up to about 70 µM; nearly all actives have a fitted effect of over 55% in size
Aromatase (Homo sapiens), sequence (P11511 whole entry, looked up): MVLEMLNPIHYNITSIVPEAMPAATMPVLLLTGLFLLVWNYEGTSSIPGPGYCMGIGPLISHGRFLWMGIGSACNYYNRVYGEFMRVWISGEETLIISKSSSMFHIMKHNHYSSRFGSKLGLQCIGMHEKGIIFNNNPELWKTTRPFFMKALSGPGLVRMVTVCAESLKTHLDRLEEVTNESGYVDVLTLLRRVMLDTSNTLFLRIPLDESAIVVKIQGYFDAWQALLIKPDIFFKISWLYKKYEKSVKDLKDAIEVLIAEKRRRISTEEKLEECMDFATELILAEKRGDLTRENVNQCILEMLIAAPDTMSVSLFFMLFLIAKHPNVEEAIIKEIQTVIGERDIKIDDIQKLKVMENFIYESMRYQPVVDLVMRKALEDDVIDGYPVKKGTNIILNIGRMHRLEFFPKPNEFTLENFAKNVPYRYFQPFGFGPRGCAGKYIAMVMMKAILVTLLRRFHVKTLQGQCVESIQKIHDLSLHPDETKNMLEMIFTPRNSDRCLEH

[31] = qHTS assay to identify aromatase inhibitors - cell viability counter screen (AID 743084)
[32] = target: Aryl hydrocarbon receptor (Homo sapiens) (UniProt P35869); test: qHTS assay to identify small molecule that activate the aryl hydrocarbon receptor (AhR) signaling pathway (AID 743085); also: nearly all actives have a fitted effect of over 15% in size; also: potency is read from the fitted curve at half-maximal effect;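 as to activation: HG2L7.5c1 human HepG2 liver cells with stably integrated DRE-driven firefly reporter; series mostly up to about 70 µM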
Aryl hydrocarbon receptor (Homo sapiens), sequence (P35869 whole entry, looked up): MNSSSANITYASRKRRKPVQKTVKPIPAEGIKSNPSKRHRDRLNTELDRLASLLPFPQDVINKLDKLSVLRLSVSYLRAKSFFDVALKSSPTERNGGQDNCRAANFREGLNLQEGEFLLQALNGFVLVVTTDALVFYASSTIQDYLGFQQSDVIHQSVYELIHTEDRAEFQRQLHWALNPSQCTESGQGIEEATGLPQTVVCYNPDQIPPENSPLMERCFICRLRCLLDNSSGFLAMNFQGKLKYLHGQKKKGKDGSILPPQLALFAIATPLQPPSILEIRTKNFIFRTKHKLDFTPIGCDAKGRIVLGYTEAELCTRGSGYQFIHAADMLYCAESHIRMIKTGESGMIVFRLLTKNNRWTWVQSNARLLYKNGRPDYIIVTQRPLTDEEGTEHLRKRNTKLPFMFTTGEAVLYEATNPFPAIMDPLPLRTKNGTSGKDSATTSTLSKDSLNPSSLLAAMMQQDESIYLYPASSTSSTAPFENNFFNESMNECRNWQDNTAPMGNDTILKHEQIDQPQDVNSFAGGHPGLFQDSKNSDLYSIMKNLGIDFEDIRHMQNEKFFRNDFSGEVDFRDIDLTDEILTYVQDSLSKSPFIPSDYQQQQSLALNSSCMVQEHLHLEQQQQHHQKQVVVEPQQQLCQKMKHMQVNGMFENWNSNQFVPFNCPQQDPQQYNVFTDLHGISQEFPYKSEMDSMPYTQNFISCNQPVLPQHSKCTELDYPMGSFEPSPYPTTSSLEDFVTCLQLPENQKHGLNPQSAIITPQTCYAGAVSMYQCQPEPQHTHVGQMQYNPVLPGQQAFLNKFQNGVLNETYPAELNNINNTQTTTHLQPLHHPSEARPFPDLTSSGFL
Procedure, shortened: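 Luminescence read-out: ONE-Glo reagent, 30 min at room temperature, in HG2L7.5c1 HepG2 reporter cells treated 24 h at 37C. Viability was measured beforehand by CellTiter-Fluor fluorescence after 30 min at 37C.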

[33] = qHTS assay to identify small molecule that activate the aryl hydrocarbon receptor (AhR) signaling pathway - cell viability counter screen (AID 743086)
Procedure, shortened: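 HepG2-AhR-luc (HG2L7.5c1) cells, 4000/well, were preincubated 5 h at 37C, exposed to compound in qHTS format for 24 hr at 37C, then given CellTiter-Fluor for 30 min; viability was read as fluorescence in the reporter wells.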

[34] = target: Peroxisome proliferator-activated receptor gamma (Homo sapiens) (UniProt P37231); test: qHTS assay to identify small molecule agonists of the peroxisome proliferator-activated receptor gamma (PPARg) signaling pathway (AID 743094; active = well fitted activation curve with a large enough effect in the signal ratio in the repeat runs, not every such curve was filed as active; the % refers to the signal ratio)
Peroxisome proliferator-activated receptor gamma (Homo sapiens), sequence (P37231 whole entry, looked up): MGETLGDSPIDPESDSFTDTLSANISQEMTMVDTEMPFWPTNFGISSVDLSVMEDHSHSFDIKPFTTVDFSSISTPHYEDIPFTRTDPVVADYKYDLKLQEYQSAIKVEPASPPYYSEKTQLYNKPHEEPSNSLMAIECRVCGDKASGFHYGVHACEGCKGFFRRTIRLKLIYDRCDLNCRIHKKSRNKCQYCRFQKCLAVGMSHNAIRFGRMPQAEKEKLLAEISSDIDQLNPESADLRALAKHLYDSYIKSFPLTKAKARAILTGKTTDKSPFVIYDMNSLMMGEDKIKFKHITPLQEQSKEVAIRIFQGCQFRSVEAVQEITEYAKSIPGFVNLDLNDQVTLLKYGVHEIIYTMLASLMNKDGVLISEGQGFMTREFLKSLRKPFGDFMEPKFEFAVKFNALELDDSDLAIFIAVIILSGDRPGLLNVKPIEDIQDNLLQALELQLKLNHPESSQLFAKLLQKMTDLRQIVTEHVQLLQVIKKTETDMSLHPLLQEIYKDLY
Procedure, shortened: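 Cell-based bla reporter, HEK293H background, PPARg-driven UAS. Pre-incubation 5 h, 37C, 5% CO2. Compound 17 h, 37C. Substrate 1 h RT; fluorescence.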

[35] = qHTS assay to test for compound auto fluorescence at 460 nm (blue) in HEK293 cells (AID 720678)
Procedure, shortened: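 HEK293, 2,000 cells/well, 10% dialyzed FBS; attach 4-5 hr 37C; pin compound or DMSO; o/n 37C/5% CO2; fluorescence 405/460 nm; triamterene-equivalent units.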

[36] = qHTS assay for identifying genotoxic compounds that show differential cytotoxicity against isogenic chicken DT40 cell lines with known DNA damage response pathways - wild type cell line (AID 743012); also: potency is read from the fitted curve at half-maximal effect; nearly all actives have a fitted effect of over 60% in size
Procedure, shortened: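 300 wt DT40 cells/well; cpd (DMSO) pintool-transferred after ~0.5 h at 37 C/5% CO2; 40 h incubation; CellTiter-Glo added, 30 min RT; luminescence read.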

[37] = qHTS assay to identify small molecule antagonists of the thyroid receptor (TR) signaling pathway - cell viability counter screen (AID 743064); also: potency is read from the fitted curve at half-maximal effect; nearly all actives have a fitted effect of over 50% in size
Procedure, shortened: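 GH3.TRE-Luc cells, 4 h pre-plating; cpd + T3 1 nM final; 37 °C 23.5 h; CellTiter-Fluor 30 min; fluorescence read.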

[38] = qHTS assay to identify small molecule antagonists of the thyroid receptor (TR) signaling pathway (AID 743065)
Procedure, shortened: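 GH3.TRE-Luc rat pituitary cells carrying two TR response elements driving luciferase were plated for 4 h, given compound plus 1 nM T3 (final), and incubated 23.5 h at 37 C. ONE-Glo luminescence measured reporter inhibition; CellTiter-Fluor fluorescence tracked cytotoxicity.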

[39] = tested on: thyroid hormone receptor (rat, GH3 cells); test: qHTS assay to identify small molecule agonists of the thyroid receptor (TR) signaling pathway (AID 743066; calls by dose curve)
[40] = target: Estrogen receptor (Homo sapiens) (UniProt P03372); test: qHTS assay to identify small molecule antagonists of the estrogen receptor alpha (ER-alpha) signaling pathway (AID 743069; active = well fitted curve in the direction sought with a large enough effect in the signal ratio in the repeat runs, not every such curve was filed as active; the % refers to the signal ratio)
Estrogen receptor (Homo sapiens), sequence (P03372 whole entry, looked up): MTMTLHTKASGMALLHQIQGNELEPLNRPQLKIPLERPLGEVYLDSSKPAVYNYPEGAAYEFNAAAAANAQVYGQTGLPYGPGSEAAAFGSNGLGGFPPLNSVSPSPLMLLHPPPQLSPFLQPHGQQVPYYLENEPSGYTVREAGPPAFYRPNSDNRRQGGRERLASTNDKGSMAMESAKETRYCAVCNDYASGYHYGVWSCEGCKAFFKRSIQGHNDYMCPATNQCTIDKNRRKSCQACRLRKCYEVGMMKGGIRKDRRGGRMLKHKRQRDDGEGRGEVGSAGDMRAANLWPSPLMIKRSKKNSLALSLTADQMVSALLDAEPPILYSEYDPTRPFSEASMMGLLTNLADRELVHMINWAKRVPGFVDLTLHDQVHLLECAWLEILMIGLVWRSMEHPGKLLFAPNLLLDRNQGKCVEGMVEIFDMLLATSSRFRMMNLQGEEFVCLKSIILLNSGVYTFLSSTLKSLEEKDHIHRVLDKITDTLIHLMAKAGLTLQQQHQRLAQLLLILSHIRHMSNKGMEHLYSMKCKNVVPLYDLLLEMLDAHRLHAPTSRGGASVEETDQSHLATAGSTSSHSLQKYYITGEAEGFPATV
Procedure, shortened: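 A 17beta-estradiol challenge was applied right after compound transfer to ER-alpha-UAS-bla HEK293 cells previously kept in charcoal-stripped serum. Plates stood 18 hr at 37C and 5% CO2; fluorescence was read following 2 hr FRET substrate loading at room temperature.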

[41] = target: Estrogen receptor (Homo sapiens) (UniProt P03372); test: qHTS assay to identify small molecule agonists of the estrogen receptor alpha (ER-alpha) signaling pathway (AID 743075; calls by dose curve;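 also: HEK293 GripTite cells with ER-alpha and UAS-driven beta-lactamase reporter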)
[42] = target: Estrogen receptor (Homo sapiens) (UniProt P03372); test: qHTS assay to identify small molecule agonists of the estrogen receptor alpha (ER-alpha) signaling pathway using the BG1 cell line (AID 743079); also: nearly all actives have a fitted effect of over 20% in size

Measured: Potency

CCCCCCCCCCCCCCO
inactive: [1] | [2] | [3]

CCCC(=O)OCC(COC(=O)CCC)OC(=O)CCC
inactive: [1] | [2] | [3]

Nc1nc(N)c2nc(CNc3ccc(C(=O)N[C@@H](CCC(=O)O)C(=O)O)cc3)cnc2n1
inactive: [1] | [2] | [3]

Cn1c(=O)c2c(ncn2CCO)n(C)c1=O
inactive: [1] | [2] | [3]

O=C(O)CCCCC1CCSS1 (stereo unspecified)
inactive: [1] | [2] | [3]

c1ccc2c(c1)Sc1ccccc1N2C[C@@H]1CN2CCC1CC2
not listed: [1] | [2] | [3] | [35] | [36] | [37] | [38] | [39] | [40] | [41] | [42]
inactive: all other assays above

O=[N+]([O-])c1ccccc1Nc1ccccc1
inactive: [1] | [2] | [3]

C[C@H]1[C@H]2Cc3ccc(O)cc3[C@]1(C)CCN2CCc1ccccc1
active: [36] 6.8 µM | [25] 17.1 µM | [37] 30.4 µM | [38] 27.1 µM | [32] 12.1 µM
not listed: [1] | [2] | [3] | [4] | [6] | [8] | [9] | [10] | [24] | [27] | [29] | [33] | [34]
inactive: all other assays above

NNC(=O)c1cccc(C(=O)NN)c1
inactive: [1] | [2] | [3]
